Experiments:
Assay in all cases: PBM binding z-score (relative to random genomic background probes); higher = stronger binding; sequences stand for … in GC…GCGATTGACAGCGTAGAATGAAGG
[1] = test system: FXR:RXRa (NR concentration 270 nM, RXRa partner concentration 90 nM)
Method in brief: (§1)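 Regression normalization was applied to scanned fluorescence from custom Agilent 4×180K protein-binding microarrays. Before scanning, arrays were incubated 1 h with ligand-free nuclear receptor dimers, and binding was detected with antibodies against each partner (one per run). Binding z-scores use the random background probes as reference.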

[2] = test system: LXRa:RXRa (NR concentration 270 nM, RXRa partner concentration 90 nM)
Method in brief: as §1

[3] = test system: LXRa homodimer (NR concentration 270 nM)
Method in brief: as §1

[4] = test system: LXRb:RXRa (NR concentration 270 nM, RXRa partner concentration 90 nM)
Method in brief: as §1

[5] = test system: LXRb homodimer (NR concentration 270 nM)
Method in brief: as §1

[6] = test system: PPARa:RXRa (NR concentration 270 nM, RXRa partner concentration 90 nM)
Method in brief: as §1

[7] = test system: PPARg:RXRa (NR concentration 180 nM, RXRa partner concentration 90 nM)
Method in brief: as §1

[8] = test system: PPARg:RXRa 270nM:90nM, anti-RXR (NR concentration 270 nM, RXRa partner concentration 90 nM)
Method in brief: as §1

[9] = test system: PPARg:RXRa 30nM:10nM, anti-RXR (NR concentration 30 nM, RXRa partner concentration 10 nM)
Method in brief: as §1

[10] = test system: PPARg:RXRa 90nM:30nM, anti-RXR (NR concentration 90 nM, RXRa partner concentration 30 nM)
Method in brief: as §1

[11] = test system: PPARg:RXRa DBDmut IVT, anti-RXR (DBD mutation: RXRa K156A/R161A, NR concentration 270 nM, RXRa partner concentration 90 nM)
Method in brief: as §1

[12] = test system: PPARg:RXRa IVT, anti-PPARg (NR concentration 270 nM, RXRa partner concentration 90 nM)
Method in brief: as §1

[13] = test system: PPARg DBDmut:RXRa IVT, anti-PPARg (DBD mutation: PPARg1 K132A/R137A, NR concentration 270 nM, RXRa partner concentration 90 nM)
Method in brief: as §1

[14] = test system: PPARg DBDmut IVT, anti-PPARg (DBD mutation: PPARg1 K132A/R137A, NR concentration 270 nM)
Method in brief: as §1

[15] = test system: PPARg homodimer (NR concentration 180 nM)
Method in brief: as §1

[16] = test system: PXR:RXRa (NR concentration 270 nM, RXRa partner concentration 90 nM)
Method in brief: as §1

[17] = test system: PXR homodimer (NR concentration 270 nM)
Method in brief: as §1

[18] = test system: RARa:RXR (NR concentration 270 nM, RXRa partner concentration 90 nM)
Method in brief: as §1

[19] = test system: RARa homodimer (NR concentration 270 nM)
Method in brief: as §1

[20] = test system: RARb:RXRa (NR concentration 270 nM, RXRa partner concentration 90 nM)
Method in brief: as §1

Row | Sequence | PBM binding z-score [1] | PBM binding z-score [2] | PBM binding z-score [3] | PBM binding z-score [4] | PBM binding z-score [5] | PBM binding z-score [6] | PBM binding z-score [7] | PBM binding z-score [8] | PBM binding z-score [9] | PBM binding z-score [10] | PBM binding z-score [11] | PBM binding z-score [12] | PBM binding z-score [13] | PBM binding z-score [14] | PBM binding z-score [15] | PBM binding z-score [16] | PBM binding z-score [17] | PBM binding z-score [18] | PBM binding z-score [19] | PBM binding z-score [20]
1 | CCTACTGGCCCATCAGGTCATTGATATCAACGTT | 1.56 | 1.2 | 1.15 | 1.63 | 0.0775 | 1.62 | 0.503 | 1.07 | 0.112 | 0.701 | -0.199 | 1.1 | -0.917 | 0.381 | 1.47 | 1.61 | 0.678 | 1.83 | 0.604 | 1.71
2 | GATACAGGGTCAGCTAGAGGCCGGAGTATGGAAA | 4.48 | 2.56 | -0.44 | 2.17 | -0.594 | 4.57 | 3.61 | 3.41 | 0.716 | 2.13 | 1.03 | 2.37 | -0.293 | 0.124 | 1.78 | 2.59 | -0.0586 | 3.41 | 0.211 | 4.12
3 | GCTTGTAGATCAAGGTTAACAAAGACTAAGCTAA | 0.151 | 1.17 | -0.222 | 0.96 | -0.488 | 1.91 | 2.04 | 3.12 | 0.936 | 2.61 | 1.56 | 1.61 | -0.0951 | 0.163 | 0.0842 | 0.565 | 0.265 | 1.07 | -0.205 | 1.04
4 | TCGAGTAGGTTAACAATGGGGCATTCAGCTTTCT | 0.324 | 3.77 | -0.204 | 1.79 | -0.704 | 1.59 | 0.576 | 1.22 | 1.31 | 1.29 | 3.65 | 2.78 | 0.124 | 0.191 | 0.25 | 0.403 | -0.277 | 0.753 | -0.553 | 0.976
5 | CGTCAAAGTTCAAGGAAACGTAACAGAAAGCAGC | 5.45 | 5.15 | 1.92 | 2.97 | 0.958 | 4.11 | 3.58 | 4.4 | 1.69 | 3.29 | 0.0711 | 1.12 | 0.307 | 1.1 | 1.84 | 3.45 | 1.73 | 2.73 | 1.33 | 5
6 | AGAATGAGGTTATACGTAGATCAGAGAAGAAAGT | 2.4 | 1.86 | 0.0397 | 1.57 | 0.2 | 3.2 | 2.36 | 2.1 | 0.792 | 1.45 | 3.8 | 2.41 | 0.986 | 0.988 | 1.35 | 1.1 | 0.455 | 1.51 | 0.376 | 1.38
7 | AATACAGGGTCATCGTAGGCCTGAGTACGCACAG | 7.54 | 5.77 | 1.91 | 4.6 | 1.13 | 5.95 | 6.49 | 5.92 | 2.71 | 4.74 | 2.91 | 4.07 | 1.77 | 1.33 | 2.11 | 4.23 | 0.334 | 4.79 | 0.501 | 4.43
8 | TCAGACAGGTGAGGGTAACTCAGGTACGCAGTCG | 0.261 | 1.36 | -0.144 | 0.561 | -0.273 | 0.983 | 0.558 | 1.46 | 3.02 | 2.23 | 2.09 | 1.08 | 0.134 | -0.531 | 0.237 | 0.408 | -0.0185 | 0.722 | -0.208 | 1.02
9 | CGAACTAGGTCAAAGACAGTGAATCTCCGCACGC | 3.64 | 2.39 | 0.268 | 1.66 | 0.166 | 4.8 | 7.47 | 6.52 | 4.4 | 6.21 | 8.07 | 8.21 | 4.15 | 2.23 | 1.24 | 1.06 | 0.0351 | 1.82 | 0.463 | 3.74
10 | CCTAGTTGGTCAGGAGGTCACACAGCGGATATGA | 4.26 | 3.54 | 2.17 | 3.55 | 0.887 | 4.36 | 3.51 | 4.15 | 1.76 | 3.56 | 1.92 | 3.62 | 0.997 | 0.401 | 5.93 | 4.51 | 2.55 | 5.39 | 3.77 | 3.81
11 | CGTCCAAGGTCAAGGTCTGTGAAAGAGACTCGAA | 7.12 | 4.99 | 0.422 | 3.92 | 0.346 | 5.39 | 4.93 | 5.76 | 1.41 | 3.96 | 3.42 | 3.88 | 2.1 | 0.39 | 4.29 | 3.72 | 0.462 | 4.54 | 1.7 | 5.24
12 | CCTATTAGTTGTCCATAAGGGCAACCGAAGCTCG | 0.902 | 0.553 | 0.8 | 0.558 | 1.17 | 0.459 | 0.174 | 0.706 | -0.0798 | 0.365 | 0.332 | 0.804 | 0.706 | 1.02 | 1.69 | 0.563 | 0.996 | 1.1 | 2.11 | 1.44
13 | CCTTACGGGTCACTGACAGGTTATAACATTTGGA | 5.58 | 4.49 | 0.519 | 3.76 | 0.0468 | 5.18 | 4.66 | 4.61 | 1.74 | 3.38 | 3.56 | 3.86 | 0.537 | 0.266 | 2.85 | 3.67 | 0.294 | 4.67 | 1.52 | 3.9
14 | CCTTACGGGTCACTGACAGGTTATATCATTTGGA | 5.35 | 4.27 | 0.675 | 3.82 | -0.0554 | 5.14 | 4.29 | 4.13 | 1.54 | 2.98 | 3.09 | 3.76 | 1.37 | 0.355 | 2.85 | 3.69 | 0.432 | 4.84 | 0.665 | 4.08
